Neddyl block: inhibitors of cullin neddylation, primary screen, biochemical, TR-FRET, uHTS, NAE and Ubc12. 360,000 tested, 0.58% active. inhibition, % at 25 µM. AID 651699, 2012. NEDD8-conjugating enzyme Ubc12 (Homo sapiens) + NEDD8-activating enzyme E1 regulatory …; in the data active = inhibition above about 36%
NadD inh: inhibitors of S. aureus NadD, primary screen, biochemical, colorimetric, uHTS. inhibition, % at 20 µM. purified NadD enzyme, colorimetric absorbance read-out. Nicotinate-nucleotide adenylyltransferase NadD (Staphylococcus aureus N315). 360,000 tested, 0.78% active; in the data active = inhibition above about 26%
NPR1 activator: GC-A stimulated cGMP production enhancers – HEK293 GC-A cells, cGMP TR-FRET, EC30 ANP, primary screen | activation, % at 10 µM | Atrial natriuretic peptide receptor 1 (Homo sapiens), P16066 | 0% at EC30 ANP, 100% saturating ANP | AID 1671463, 2021 | 370,000 tested, 0.14% active; in the data active = activation above about 40%
NPR2 activator: human GC-B receptor activators, primary screen, HEK293 GC-B cells, cGMP TR-FRET, EC30 CNP. 370,000 tested, 0.11% active. Atrial natriuretic peptide receptor 2 (Homo sapiens), P20594. 0% at EC30 CNP, 100% saturating CNP. activation, % at 10 µM;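 active = activation at 10 µM reaching about 35% in either raw or pattern-adjusted values, limit read from the data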
Neddyl conf: blockade of NEDD8 conjugation to cullin – biochemical, TR-FRET, single concentration, confirmation. shares compounds with Neddyl block. TR-FRET cullin neddylation biochemical assay. calls only at 25 µM. 1,800 tested, 13% active. AID 652217, 2013; in the data active = inhibition above about 40%;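 also: neddylation substrate is the cullin 1 ring ligase complex with SKP2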
* = called active by the depositor; i = inactive; nt = no result shown; + = active, no number. The list is not random: actives were taken first. Their share in the collection is about 1.5%.

SMILES | Neddyl block | NadD inh | NPR1 activator | NPR2 activator | Neddyl conf
COc1ccc(-n2cccc2/C=C2\C(=N)N3N=C(C(C)C)SC3=NC2=O)cc1 | -16 | 12 | -4 | 3 | nt
COc1ccc(/C=N/Nc2nc(-c3cccnc3)nc3ccccc23)c(OC)c1 | 41* | -9 | 6 | -3 | +
COCc1ccc(CN2CCc3c([nH]c4ccccc34)C2CC(C)C)o1 (configuration not stated) | 40* | -2 | -5 | -4 | i
Cc1[nH]c2ccccc2c1CC(=O)Nc1ccc(Nc2cccnc2)c(-c2ccc(C(C)(C)C)cc2)c1 | nt | nt | 1 | 2 | nt
COc1ccc(NC(=O)c2cc(-c3ccco3)nc3ccccc23)cn1 | 19 | 16 | 5 | -1 | nt
Nn1c(SCC(=O)NC2CCCCC2)nnc1-c1n[nH]c2c1CCC2 | nt | nt | 2 | 0 | nt
COC(=O)[C@]12C[C@H](CC(=O)NCCC(C)C)C(=O)N(Cc3ccc(Cl)cc3Cl)C1=C[C@H](C1CCCC1)O[C@@H]2C | nt | nt | -22 | -11 | nt
CCCOc1ccc(C(=O)NC(=S)N2CCN(c3cc4c(cc3F)c(=O)c(C(=O)O)cn4CC)CC2)cc1 | 40* | 10 | -3 | -4 | i
O=C(NN1C(=O)c2ccccc2NC1c1cccnc1)c1ccccc1 (configuration not stated) | 41* | 1 | 4 | 7 | i
COc1ccc(C(=O)NC(=S)NNC(=O)c2cnccn2)cc1 | 15 | -3 | -4 | -6 | nt
S=c1[nH]nc(-c2ccncc2)n1/N=C/C=C/c1ccco1 | 4 | 6 | 0 | 1 | nt
O=c1cc(O)c2sc(Nc3ccc(F)c(Cl)c3)nc2[nH]1 | 26 | 12 | -5 | -10 | nt
Clc1ccc2[nH]c3c(NCCCN4CCOCC4)ncnc3c2c1 | 38* | -7 | 0 | 4 | i
COc1ccc(-c2nc3c(n2O)CCC/C3=N\O)cc1 | 45* | 0 | 0 | 3 | i
COc1ccc(Cn2ccc3ccc(-c4ccc5ccn(Cc6ccc(C#N)cc6)c5c4)cc32)cc1 | nt | nt | 0 | -1 | nt
N#Cc1ccc(OCCCN2CCC(C(O)(c3ccccc3)c3ccccc3)CC2)cc1 | nt | nt | -17 | -27 | nt
COc1cc2oc(=O)cc(CN3CCCCC3)c2cc1Cl | 41* | 2 | 4 | 0 | i
CC(C)N1CCc2c(sc(NC(=O)c3ccc(C(=O)c4ccccc4)cc3)c2C(N)=O)C1 | -6 | 3 | 6 | -1 | nt
COc1ccc2nc(NC(=O)c3c(C)noc3C)sc2c1 | 33* | 1 | 1 | 3 | i
O=C(NC1CCCC1)C1(C(=O)C2CC2)CC(c2ccccc2C(F)(F)F)=NO1 (configuration not stated) | nt | nt | 2 | -4 | nt
COC(=O)c1ccc(-n2c(C)cc(-c3csc(NC(=O)c4ccc(S(=O)(=O)N(C)C)cc4)n3)c2C)cc1 | 1 | 11 | 1 | -4 | nt
CCCC[C@H](C(=O)N(C)c1cccc(OC)c1)[C@@H](O)c1ccc(Cl)cc1 | nt | nt | -29 | -22 | nt
COCCn1c(=N)c(S(=O)(=O)c2ccc(Br)cc2)cc2c(=O)n3ccccc3nc21 | 53* | 15 | 3 | 1 | i
CCc1ccc(-c2ccc3nnc(SCC(N)=O)n3n2)cc1 | 44* | -4 | 4 | 2 | i
CCC(NC(=O)c1ccccc1O)c1ccccc1 (configuration not stated) | 49* | 1 | -3 | 4 | i
N#Cc1c(NC(=S)NC(=O)c2ccccc2)sc2c1CCCC2 | -4 | 4 | -3 | -2 | nt
Cc1c(OC(C)C(=O)NCc2ccccn2)ccc2c3c(c(=O)oc12)CCC3 (configuration not stated) | 54* | -7 | 1 | -1 | +

Screens (PubChem BioAssay)
